BoNT-A LC inh2 – inhibitors of Botulinum neurotoxin A light chain protease; 360,000 tested, 0.17% active; multiplex microsphere protease substrate cleavage, flow cytometry; inhibition, % at 10 µM; AID 588499; also: plate controls were buffer without enzyme for full effect and enzyme alone for no effect
Mtb FBA inh – inhibitors of M. tuberculosis fructose-bisphosphate aldolase; 360,000 tested, 2.3% active; purified M. tuberculosis FBA, fluorescence read-out; AID 588726; P9WQA3; inhibition, % at 1 µM; in the data active = inhibition above about 27%;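 also: 0% = vehicle and 100% = reference inhibitor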
BoNT F protease – inhibitors of Botulinum neurotoxin F light chain protease | 360,000 tested, 0.22% active | Multiplex microsphere protease cleavage assay, flow cytometry | inhibition, % at 10 µM; in the data active = inhibition above about 35%, passing the limit was not always enough; inconclusive = no clear call, values can overlap the other calls; also: plate controls were buffer without enzyme for full effect and enzyme alone for no effect
Anthrax LF prot – blocks Bacillus anthracis lethal factor protease; P15917; multiplex microsphere protease cleavage assay, LF; inhibition, % at 10 µM; 360,000 tested, 0.12% active; AID 588501; also: plate controls were buffer without enzyme for full effect and enzyme alone for no effect
Target sequence (P15917 whole entry, looked up): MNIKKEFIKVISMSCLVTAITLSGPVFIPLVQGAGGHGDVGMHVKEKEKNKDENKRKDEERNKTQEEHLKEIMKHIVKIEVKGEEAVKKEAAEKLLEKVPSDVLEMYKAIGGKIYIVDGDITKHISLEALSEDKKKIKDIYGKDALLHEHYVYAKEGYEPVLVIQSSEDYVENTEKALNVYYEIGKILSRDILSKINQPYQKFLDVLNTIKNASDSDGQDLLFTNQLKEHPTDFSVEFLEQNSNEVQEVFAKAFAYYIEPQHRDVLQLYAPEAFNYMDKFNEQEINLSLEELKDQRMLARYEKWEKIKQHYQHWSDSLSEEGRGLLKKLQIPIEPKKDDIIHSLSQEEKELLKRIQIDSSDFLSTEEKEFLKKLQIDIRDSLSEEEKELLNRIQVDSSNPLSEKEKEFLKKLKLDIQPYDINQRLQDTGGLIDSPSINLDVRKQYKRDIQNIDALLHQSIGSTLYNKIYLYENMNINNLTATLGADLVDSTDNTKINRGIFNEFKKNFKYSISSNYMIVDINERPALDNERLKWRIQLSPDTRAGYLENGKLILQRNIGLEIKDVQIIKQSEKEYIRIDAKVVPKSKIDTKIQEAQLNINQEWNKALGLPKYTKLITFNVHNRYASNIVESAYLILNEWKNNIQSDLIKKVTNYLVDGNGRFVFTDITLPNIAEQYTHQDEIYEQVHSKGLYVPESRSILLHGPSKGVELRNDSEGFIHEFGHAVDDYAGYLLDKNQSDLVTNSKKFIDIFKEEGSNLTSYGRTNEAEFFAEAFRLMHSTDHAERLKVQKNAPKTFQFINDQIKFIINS
GDH-TPI inh – inhibits GDH-TPI coupling enzymes, artifact for Mtb FBA screen; GDH-TPI coupled enzyme counterscreen, NADH absorbance; inhibition, % at 4.8 µM; 360,000 tested, 1.2% active; in the data active = inhibition above about 30%;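 also: 0% = DMSO wells and 100% = wells lacking the enzyme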
Bead autofluor – compound fluorescence in toxin protease inhibitor counterscreen; compound autofluorescence counterscreen, microsphere flow cytometry; stronger effect = higher value; fluorescence intensity (concentration not given with the values); 360,000 tested, 3.1% active; in the data active = fluorescence intensity above about 16000; inconclusive = no clear call, values can overlap the other calls
Starred values were filed as active, the others as inactive; ? = inconclusive; nt = no result shown; + = active, no number. A selection: hits, their analogues and other compounds. The true share with any hit is near 6.7%. Rule as the data show it, unless noted: active = inhibition above about 30%; inconclusive = no clear call, values can overlap the other calls; inactive = below that.

SMILES	BoNT-A LC inh2	Mtb FBA inh	BoNT F protease	Anthrax LF prot	GDH-TPI inh	Bead autofluor
O=C(/C=C\c1ccco1)Nc1nc(-c2ccc3ccccc3c2)cs1	-1.2	2.5	-7.0	-2.3	36.1*	3062
O=C(Nc1ccc2c(c1)OCO2)c1cnc2n(c1=O)CCS2	0.6	0.2	-5.8	-6.1	19.1	22821*
CC(=O)c1ccc(Nc2c3c(nc4ccccc24)CCCC3)cc1	0.3	2.7	0.8	-1.7	37.4*	5113
Cc1cccc(NC(=O)CN(C)S(=O)(=O)c2ccc(Br)cc2)n1	?	1.3	-3.8	-4.0	-1.3	17225*
CCOC(=O)c1c(-c2ccc(OC)cc2)oc2ccc(OCC(N)=O)cc12	1.3	+	-9.8	12.6	-1.7	3865
Cc1ccc(Nc2nc(-c3c(C)n(C)n(-c4ccccc4)c3=O)c(C)s2)cc1	-0.1	1.9	3.6	0.3	4.4	3047
CC(=O)c1cccc(S(=O)(=O)N2CCCC(c3nc(-c4ccc(C)o4)no3)C2)c1 (stereo unspecified)	?	0.4	-3.1	-2.5	11.8	17085*
Cc1ccccc1Cn1ccc(-c2ccc3c(c2)OCO3)n1	?	-5.2	-2.5	0.3	-6.8	20609*
O=C(O)c1ccc(/C=N/NC(=S)NCCN2CCOCC2)cc1	-0.5	-4.8	-11.5	-11.4	46.3*	3531
Cc1cc(N/N=C/c2c[nH]c3ccccc23)c2ccccc2n1	-0.1	3.4	0.2	-0.9	3.0	3261
CCCCc1cc(=O)oc2c(CN3CCCC3)c(O)ccc12	-2.2	+	-3.7	-0.2	4.5	20462*
O=C(Nc1ccc(CN2CCOCC2)cc1)c1ccccc1F	?	-0.9	?	?	3.4	?
COc1ccc(-c2ccc(C#N)c(SCC(=O)NCc3ccco3)n2)cc1OC	nt	+	nt	nt	46.2*	nt
COc1ccc(-c2ccc(C#N)c(SCC(=O)OCc3ccccc3)n2)cc1OC	0.3	+	1.5	-7.0	22.5	2799
Cc1nc(Cl)c(C#N)cc1-c1ccccc1	0.2	1.8	-2.0	1.9	-5.8	19692*
CCCCc1ccc(-c2csc(/C(C#N)=C/c3ccco3)n2)cc1	-0.1	5.3	-15.1	-6.4	1.5	2816
COc1cccc2sc(N(CCN(C)C)C(=O)/C=C/c3cccs3)nc12	-0.2	1.4	-12.1	-8.2	32.3*	4711
CCCc1cc(C(=O)N2CCN(C(c3ccccc3)c3ccccc3)CC2)no1	-0.2	0.3	1.4	-4.3	6.6	5879
CC(NC(=S)Nc1ccc(OC(F)F)cc1OC(F)F)C(C)(C)C (stereo unspecified)	-1.0	2.8	-6.3	-2.0	3.3	2071
CC(=O)OC1CC(C)N(C(=O)c2ccccc2)c2ccc(C)cc21 (stereo unspecified)	-5.0	0.4	-8.3	-2.0	1.0	25080*
Cc1ccc(-c2nc3ccccc3c(=O)n2Cc2ccccc2)cc1	2.5	2.3	17.7	1.8	5.9	1964
CC(C)CCn1c(N)c(C(=O)OCC2CCCO2)c2nc3ccccc3nc21 (stereo unspecified)	2.4	134.3*	-2.0	-3.4	8.2	3356
CC1(C)CC(=O)c2sc(NS(=O)(=O)Cc3ccccc3)nc2C1	?	-1.4	1.9	2.1	50.2*	22981*
CCNC(=O)/C(C#N)=C/c1c(N2CCCCCC2)nc2ccccn2c1=O	-1.7	135.2*	31.4	-5.4	18.9	3259
O=C(NCC1CCCO1)c1ccc(-c2cccc(C(F)(F)F)c2)o1 (stereo unspecified)	2.8	3.2	-6.9	0.3	0.7	5333
SMILES	BoNT-A LC inh2	Mtb FBA inh	BoNT F protease	Anthrax LF prot	GDH-TPI inh	Bead autofluor
CCCn1c(SCC(=O)Nc2cc(C)on2)nc2c1c(=O)n(C)c(=O)n2C	0.2	1.1	3.2	-3.6	3.5	22114*
COCCn1c(SCC(=O)N(C(C)C)C(C)C)nnc1-c1cc2ccccc2cc1O	?	-2.1	-2.9	-2.9	20.7	23496*
O=C(N/N=C/C(Br)=C/c1ccccc1)c1ccncc1	-0.4	-1.4	?	-3.5	36.0*	4768
NC(=O)c1cc2ccccc2o/c1=N\NC(=O)c1ccccc1O	0.8	-0.1	-12.9	-2.8	0.0	3178
O=C(/C=C/c1ccco1)Nc1cccc(C(=O)Nc2ccccc2C(=O)O)c1	-0.1	-3.3	10.0	-3.4	14.8	2308
Cn1c(C(=O)N2CCC3(CC2)OCCO3)cc2c(=O)n(C)c3ccccc3c21	-0.2	3.0	-5.3	-0.6	19.1	7797
COc1ccc(NC(=O)c2sc3nc(C)cc(C)c3c2N)c(OC)c1	-0.3	3.3	1.0	-7.7	14.8	6255
Cc1ccc(NC2c3ccccc3C(=O)N2c2cccnc2)cc1 (stereo unspecified)	-0.6	12.3	5.6	-4.0	12.1	3340
O=C(Nc1cccc(Cl)c1N1CCCC1)c1ccc(Br)o1	-1.7	-0.1	-6.1	-3.4	-3.2	21468*
O=C(CCCn1c(SCC(=O)c2ccc(O)c(O)c2)nc2ccccc2c1=O)NCC1CCCO1 (stereo unspecified)	-0.5	-8.0	-1.1	2.2	23.1	23404*
COc1cc(C(=O)NCCNc2nc3c(C)c(C)ccc3cc2C#N)cc(OC)c1OC	nt	16.1	nt	nt	9.4	nt
N#Cc1sc2nc3c(c(-c4cccnc4)c2c1N)CCC3	1.7	0.2	-4.5	-8.3	8.8	5107
O=C(c1ccccc1)n1c(=S)nc2ccccn21	nt	-4.6	nt	nt	29.9	nt
CCN1CCCC1CNC(=O)C(=O)NC (stereo unspecified)	-1.4	3.2	-16.7	-7.4	-1.3	4306
O=C(N=Nc1c(O)[nH]c2ccc(Br)cc12)c1ccccc1-n1cccc1	-3.4	-2.3	-7.5	-7.0	14.3	24096*
Cc1nn(C)c(Cl)c1CN1CCC(CO)(CCOc2ccccc2)CC1	0.9	3.8	11.6	2.4	16.1	3559
COc1ccccc1NS(=O)(=O)c1cccc(C(=O)N/N=C/c2ccc(C)o2)c1	1.4	-1.1	3.9	-6.4	40.5*	3604
CCCC(=O)Nc1ccccc1NC(=O)C1CCCCC1	1.1	2.4	1.6	2.1	-0.6	23241*
CC1(C)CC(=O)CC(=O)/C1=N\Nc1c(Cl)cc(Cl)cc1Cl	-0.1	4.3	-5.5	-1.5	14.5	2833
COC(=O)C1CC(=O)N(c2ccc(C)cc2)C1 (stereo unspecified)	-0.2	0.7	1.2	-1.8	12.0	2606
O=C(Nc1c(-c2ccccc2)nc2ccccn12)c1cccc(F)c1	-0.7	-0.2	35.8*	-15.8	-5.5	3930
COc1ccc(/C=C/C(=O)NCC(=O)N/N=C/c2ccc(OC)cc2)cc1	-0.5	2.7	0.5	-0.1	7.3	2601

Source: PubChem BioAssay
